# PubChem BioAssay (NCATS)
# Results filed as inconclusive are left out. A call without a number means that no potency is given here. Active and inactive are the calls of the source. The call rests on the fitted dose curve; in most records, active means well fitted inhibition curve with a large enough effect; inconclusive means small, poorly fitted or top-dose-only effect; inactive means flat fitted curve, though single readings scatter.
# Assay: qHTS for Inhibitors of Plasmodium falciparum (DD2) proliferation (AID 504314)
# Details: P. falciparum Dd2 in erythrocytes, SYBR Green growth, 72 h; series mostly up to 6.11 µM
# Excerpt: Plasmodium falciparum is a virulent malarial parasite that kills 1-2 million people worldwide each year. Malaria not only inflicts tremendous suffering and morbidity on the human population, but has dramatically influenced the course of civilization with profound sociological and economic implications (Shah, S. 2010). Transmitted by mosquitoes, the sporozoite form of the parasite enters the blood stream to infect hepatocytes, where they become merozoites that infect red blood cells (erythrocytes). Within erythrocytes, merozoites begin a […] cycle of growth and division, after which the parasite is released to infect new red blood cells. Gametocytes, which form within erythrocytes as well, circulate in the bloodstream and are ingested by the mosquito, thereby completing the life cycle (see CDC website). To profile malarial lines for differential chemical responses and to identify inhibitors of malarial growth, an assay that measures P. falciparum growth and replication within erythrocytes was employed. This assay uses a DNA binding fluorescent dye (SYBR Green) to detect parasite DNA following cell lysis. Because mature erythrocytes lack DNA, only Plasmodium-derived DNA is detected. The P. falciparum line cp250, derived from a malarial isolate from Cambodia, (Mu, J., et al. 2010) was added to the panel of lines, Dd2, HB3, 7G8 and GB4 in this study.
# Laboratory of Assay Development and Screening Technology [ADST] and NIH Chemical Genomics Center [NCGC]
# Boston University, Chemistry Department, Center for Chemical Methodology and Library Development [CMLD-BU]
# NIH National Institute of Allergy and Infectious Diseases [NIAID]
# ADST Assay Protocol Summary:
# The 1536-well SYBR Green viability assay was based on the method of Bennett et al (2004) and described previously in 1536-well format (Yuan J., et al. 2009). For screening 3 ul culture medium was dispensed into 1536 well black clear bottom plates (Aurora Biotechnologies) using a Multidrop Combi (Thermo Fisher Scientific Inc.), 23 nL compounds in DMSO were added by a pin transfer (Cleveland, P.H. and Koutz, P.J, 2005) using a pin tool-based delivery system (Kalypsys), and 5 ul of erythrocytes infected with P. falciparum one of five lines (cp250, Dd2, HB3, 7G8 or GB4, 0.3% parasitemia, 2.5% hematocrit final concentration) were added. The plates were incubated at 37C in a humidified incubator in 5% CO2 for 72 h, and 2 ul lysis buffer (20 mM Tris HCl, 10 mM EDTA, 0.16% saponin, 1.6% triton X, 10X SYBR Green I (supplied as 10,000X final concentration by Invitrogen) was added to each well. The plates were mixed for 25 sec with gentle shaking and incubated overnight at room temperature in the dark. The following morning, fluorescence intensity at 485(14) nm excitation and 535(25) nm emission wavelengths was measured on an EnVision (Perkin Elmer) plate reader. Plate reads were normalized relative to the control inhibitor (0.29 uM artemisinin) and vehicle (DMSO) wells present on each plate and then corrected by an algorithm using vehicle-only control plates at the beginning and end of the compound plate stack.
# Shah, S. (2010). The Fever: how malaria has ruled humankind for 500,000 years. New York, Sarah Crichton Books.
# CDC web site, http://www.cdc.gov/malaria/about/biology/index.html
# Mu, J., Myers, R.A., Jiang, H., Liu, S., Ricklefs, S., Waisberg, M., Chotivanich, K., Wilairatana, P., Krudsood, S., White, N.J., et Plasmodium falciparum genome-wide scans for positive selection, recombination hot spots and resistance to antimalarial drugs Nature Genetics 2010, 42, pp 268-271
# Bennett TN, Paguio, M., Gligorijevic, B., Seudieu, C., Kosar, A. D., Davidson, E., and Roepe, P. D. Novel, rapid, and inexpensive cell-based quantification of antimalarial drug efficacy Antimicrobial Agents Chemother. 2004, 48(5): pp 1807-10
# Yuan J, Johnson RL, Huang RL, Wichterman J, Jiang HY, Hayton K, Fidock DA, Wellems TE, Inglese J, Austin CP, Su XZ. […]
# Potency means the concentration at half of the fitted maximal effect.
Compound,Potency,"activity, negative = inhibition"
C=C1CN2C(=NC(c3ccccc3)C(C(=O)OC)=C2C)O1 (stereo not given),inactive,–
C#CCN1C(=O)CC[C@@]23C1=NC(C(=O)OC)=C(C(=O)OC)[C@@H]2N(C)c1ccccc13,inactive,–
CC#CCN1C(=O)NC(c2ccccc2)C(C(=O)OC)=C1C (stereo not given),inactive,–
C=CC[C@@H]1C=C[C@@H](ON=C2[C@H]3CCn4c(=O)n(-c5ccccc5)c(=O)n4[C@@H]3[C@H](O)[C@@H]3O[C@H]23)[C@@H](CO)O1,inactive,–
COc1cccc([C@@H]2Oc3ccc(OC)cc3[C@H](O)[C@@H]2O)c1,inactive,–
COc1cccc([C@H]2Oc3ccc(OC)cc3C(=NOC[C@@H](C)[C@H](OCc3ccccc3)C(C)C)[C@H]2O)c1,inactive,–
O=C1C2=C(C(=O)c3ccccc31)[C@H]1O[C@](CCCCN3C(=O)c4ccccc4C3=O)(Cc3c1ccc1ccccc31)O2,1500 nM (active),–
COc1cc2c(cc1OC)[C@@H]1O[C@](c3ccsc3)(C2)Oc2cc(-c3ccccc3)oc(=O)c21,inactive,–
COc1ccc(C(=O)CC(=O)c2c(O)cc(OC)cc2OC)cc1,inactive,–
C=C(C)C1CC23C(=O)[C@]4(C(=O)c5ccccc5)C[C@@]5(C)CCC(CC2C1(C)C)(C4=O)[C@@]35OC (stereo not given in full),inactive,–
COC1=CC2C(=O)C(C1=O)[C@H](c1ccccc1)[C@H]2C (stereo not given in full),inactive,–
COC(=O)c1nnc(C(=O)NCc2ccccc2)c2[nH]c3ccccc3c12,inactive,–
CC1=CC[C@@H](C)O[C@@]2(C1)C(=O)N(Cc1ccc(Br)cc1)c1ccccc12,inactive,–
COC(=O)C1=C(C)N(Cc2ccccc2)C(=NCCc2ccccn2)NC1c1cccc(C(F)(F)F)c1 (stereo not given),948 nM (active),–
COC(=O)c1nnc(SC)nc1C(=O)OC,inactive,–
C#CCCCON=C1C[C@@H](O)[C@H](O)[C@H]2[C@@H]3C(=O)N(Cc4ccccc4)C(=O)[C@@H]3CC[C@H]12,inactive,–
C[C@H](O)CON1C(=O)c2ccccc2C1=O,inactive,–
COc1cc(OC)c([C@@H]2O[C@H](CO)[C@@H](O)[C@H](O)[C@@H]2O)c(OC)c1,inactive,–
C=CCOC(=O)N[C@@H](Cc1ccccc1)C(C(=O)OC)=C(C)NCc1ccccc1,inactive,–
C=C(C)C(=O)C=Cc1ccc(Br)cc1,inactive,–

Compound,Potency,"activity, negative = inhibition"
CCO[C@@H]1C[C@@]1(C=C[C@@H](C)[C@H](OC)c1ccccc1Br)C(=O)OC,inactive,–
C=CCN=C1N[C@@H](c2ccccc2)[C@H](C(=O)OC)[C@@H](C)N1CC,inactive,–
N#Cc1ccc2c(c1)C[C@]1(c3ccsc3)Oc3c(c(=O)oc4ccccc34)[C@H]2O1,inactive,–
CC=COC(=O)N[C@@H](c1cccc(C)c1)[C@]1(C(=O)OCC)CCCC1=O,inactive,–
COC(=O)N[C@@H](c1ccc(Br)cc1)C(C(=O)OC)C(=O)OC,inactive,–
CCN1C(=O)N[C@@H](CCc2ccccc2)[C@H](C(C)=O)[C@H]1C,inactive,–
CC=COC(=O)N[C@@H](c1ccccc1)[C@]1(C(=O)OCC)CCCC1=O,inactive,–
CCN1C(=NCc2cccc(Cl)c2)N[C@@H](CCc2ccccc2)[C@H](C(=O)OC)[C@H]1C,inactive,–
O=C1[C@@H]2[C@H]3[C@H](O)[C@H](O)CC(=NOC[C@@H](O)COCc4ccco4)[C@@H]3CC[C@H]2C(=O)N1C1CCCCC1,inactive,–
C=CCN1C(=O)[C@]2(OCCC=C[C@H]2C)c2c(Br)cccc21,inactive,–
CC(=O)OC[C@H]1O[C@H](c2cc(C)cc(C)c2)C=C[C@H]1OC(C)=O,inactive,–
C=CC[C@@H]1C=C[C@H](ON=C2c3cc(OC)ccc3O[C@H](c3cccc(OC)c3)[C@@H]2O)[C@H](CO)O1,inactive,–
COc1cccc(CO[C@H]2C=C[C@@H](c3ccccc3)O[C@H]2CN=[N+]=[N-])c1,inactive,–
COC(=O)C1=C(C(=O)OC)[C@@H]2Nc3ccccc3[C@@]23C[C@@H](C(=O)OC)N(C(=O)Nc2ccccc2F)C3=N1,inactive,–
CC1(OC(=O)C2CCCC2)C(=O)C=C2C=C3CCCCN3C=C2C1=O (stereo not given),–,1.6% [at 1.12 µM] (inactive)
CC(C)(C)c1nc(-c2ccccc2)oc1Nc1ccc2ccccc2c1,1690 nM (active),–
COC(=O)N[C@@H](C=Cc1ccccc1)[C@@H](C)[N+](=O)[O-],inactive,–
CCCNC(=O)OC[C@H]1O[C@H](CCON=C2C[C@@H](O)[C@@H](O)[C@@H]3[C@H]4C(=O)N(CC)C(=O)[C@@H]4CC[C@H]23)C=C[C@H]1Oc1ccc(OC)cc1,inactive,–
COC1=CC2C(=O)C(C(c3ccccc3)C2C)C1(C)O (stereo not given),inactive,–
Cc1noc(C)c1S(=O)(=O)N1CCc2nc(-c3ccccc3)c3c(c2C1)CO[C@@H](C)C3,–,2% [at 1.12 µM] (inactive)
